Source: PubChem BioAssay (Tox21)
Inconclusive results are not listed. The source made the active and inactive calls. Unless noted, the call rests on the fitted dose curve.

Experiments:
[1] = Nuclear factor erythroid 2-related factor 2/antioxidant responsive element (Nrf2/ARE) small molecule agonists: qHTS cell viability counter screen in human keratinocytes (AID 1919968; active means well fitted curve in the direction sought with a large enough effect in the repeat runs; an effect the other way counts as inactive or inconclusive; further: nearly all actives have a fitted effect of over 55% in size)
In short: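 Fluorescence read-out from CellTiter-Fluor after 1 h at 37 C. Wells held HaCaT-derived ARE-luciferase reporter cells (1,500/well) treated 23 h with DMSO-dissolved compounds. Run in the same wells as the luciferase agonist read.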

[2] = Nuclear factor erythroid 2-related factor 2/antioxidant responsive element (Nrf2/ARE) small molecule agonists: luciferase reporter gene qHTS assay in human keratinocytes (AID 1919969); further: nearly all actives have a fitted effect of over 35% in size
[3] = molecular target: Gonadotropin-releasing hormone receptor (Homo sapiens) (UniProt P30968); test: Human gonadotropin-releasing hormone receptor (GnRHR) small molecule agonists, calcium flux assay in GnRHR-HEK293 cells (AID 1920063); further: nearly all actives have a fitted effect of over 35% in size
Chain of Gonadotropin-releasing hormone receptor (Homo sapiens) (P30968 whole entry, looked up): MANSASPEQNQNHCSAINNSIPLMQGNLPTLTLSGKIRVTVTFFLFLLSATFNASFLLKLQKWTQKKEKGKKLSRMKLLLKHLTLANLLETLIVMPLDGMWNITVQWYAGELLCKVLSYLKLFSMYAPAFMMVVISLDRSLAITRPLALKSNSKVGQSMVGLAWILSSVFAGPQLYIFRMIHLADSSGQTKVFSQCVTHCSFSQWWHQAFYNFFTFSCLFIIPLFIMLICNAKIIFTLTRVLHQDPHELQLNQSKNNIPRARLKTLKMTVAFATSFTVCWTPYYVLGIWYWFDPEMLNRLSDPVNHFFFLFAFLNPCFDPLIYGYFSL
In short: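 Calcium-dye fluorescence, Ex/Em=480/540, recorded every 1 sec over 3 min after compound addition to GnRHR-HEK293 cells. Cells had been seeded 18 hours earlier and dye-loaded for 1 hour at 37 C. Fifteen concentrations, triplicates.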

[4] = molecular target: KiSS-1 receptor (Homo sapiens) (UniProt Q969F8); test: Human kisspeptin (KISS1R) small molecule agonists, calcium flux assay in KISS1R-HEK293 cells (AID 1920064; active means well fitted curve in the direction sought with a large enough effect in the repeat runs; an effect the other way counts as inactive or inconclusive)
Chain of KiSS-1 receptor (Homo sapiens) (Q969F8 whole entry, looked up): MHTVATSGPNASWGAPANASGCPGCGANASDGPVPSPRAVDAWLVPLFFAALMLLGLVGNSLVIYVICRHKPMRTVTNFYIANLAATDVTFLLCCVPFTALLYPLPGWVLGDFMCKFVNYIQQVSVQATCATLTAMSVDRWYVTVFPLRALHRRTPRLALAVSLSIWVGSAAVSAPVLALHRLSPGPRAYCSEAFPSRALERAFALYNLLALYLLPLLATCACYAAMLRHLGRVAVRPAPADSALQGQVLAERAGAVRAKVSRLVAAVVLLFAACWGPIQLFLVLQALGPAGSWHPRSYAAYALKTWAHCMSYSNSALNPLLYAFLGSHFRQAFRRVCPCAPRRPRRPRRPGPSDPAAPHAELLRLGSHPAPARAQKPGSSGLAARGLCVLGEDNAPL
In short: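 Calcium flux read-out: kinetic fluorescence at Ex/Em=480/540, 1 s intervals over 3 min, after pin-tool compound addition to dye-loaded KISS1R-HEK293 cells. Fifteen concentrations, triplicates.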

[5] = G protein-coupled receptor (GPCR) small molecule agonists, calcium flux assay: HEK293 wild type cell line counter screen (AID 1920065)
In short: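 Agonist mode; 18 h seeding at 37 C, 1 h dye load at 37 C; compounds pinned from DMSO, ATP as positive control; kinetic fluorescence 480/540 nm, 3 min, 1 s reads; 15 concentrations, triplicate.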

[6] = p53 small molecule agonists, cell-based qHTS assay with human liver microsomes (AID 1963577)
In short: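 Compounds act here after metabolic activation: human liver microsomes and NADPH, both at 0.5 mg/mL final, were co-added to p53RE-bla cells. Incubation ran 16 h at 37 C, followed by LiveBLAzer detection.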

[7] = p53 small molecule agonists, cell-based qHTS assay with human liver microsomes: qHTS cell viability counter screen (AID 1963579); further: nearly all actives have a fitted effect of over 45% in size
In short: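 Cells carrying the p53 response-element beta-lactamase reporter are treated for 16 h at 37 C with test compounds in the presence of human liver microsomes and NADPH (both 0.5 mg/mL final); ATP-based CellTiter-Glo luminescence then reports viability.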

[8] = p53 small molecule agonists, cell-based qHTS assay with rat liver microsomes: qHTS cell viability counter screen (AID 1963580); further: nearly all actives have a fitted effect of over 45% in size
In short: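 After the beta-lactamase ratio was read, CellTiter-Glo was added to the same wells and luminescence measured at 30 min; cells had been treated 16 h at 37 C with compounds, rat liver microsomes and NADPH (0.5 mg/mL final each).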

[9] = p53 small molecule agonists, cell-based qHTS assay: qHTS cell viability counter screen (AID 1963581); further: nearly all actives have a fitted effect of over 45% in size
In short: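 Cytotoxicity read-out: ATP-based luminescence (CellTiter-Glo, 30 min RT) measured in the same wells as the p53 reporter assay, HCT-116 p53RE-bla cells, 16 h compound exposure at 37 C.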

[10] = p53 small molecule agonists, cell-based qHTS assay (AID 1963582; active means well fitted activation curve with a large enough effect in the signal ratio in the repeat runs, not every such curve was filed as active; the % refers to the signal ratio)
In short: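 Fluorescence intensity read-out of a beta-lactamase reporter under a p53 response element. Cells were exposed to DMSO-dissolved compounds for 16 h at 37 C, then developed with FRET substrate for 2 h at RT.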

[11] = molecular target: 5-hydroxytryptamine receptor 2A (Homo sapiens) (UniProt P28223); test: 5-hydroxytryptamine receptor 2A (HTR2A) small molecule antagonists, cell-based qHTS assay (AID 1963586); further: nearly all actives have a fitted effect of over 45% in size
Chain of 5-hydroxytryptamine receptor 2A (Homo sapiens) (P28223 whole entry, looked up): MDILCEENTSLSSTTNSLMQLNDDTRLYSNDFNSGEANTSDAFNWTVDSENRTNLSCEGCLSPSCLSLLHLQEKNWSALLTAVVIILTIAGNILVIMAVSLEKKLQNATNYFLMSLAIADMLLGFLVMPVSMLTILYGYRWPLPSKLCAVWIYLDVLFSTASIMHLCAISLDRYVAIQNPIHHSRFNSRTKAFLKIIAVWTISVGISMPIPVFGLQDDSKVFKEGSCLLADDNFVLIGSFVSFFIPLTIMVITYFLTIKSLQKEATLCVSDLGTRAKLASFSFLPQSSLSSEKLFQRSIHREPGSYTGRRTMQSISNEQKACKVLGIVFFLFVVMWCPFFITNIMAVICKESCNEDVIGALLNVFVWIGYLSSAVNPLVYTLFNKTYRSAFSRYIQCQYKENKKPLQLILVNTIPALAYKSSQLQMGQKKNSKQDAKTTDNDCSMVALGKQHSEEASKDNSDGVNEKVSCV
In short: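 CHO cells stably expressing human HTR2A were plated for 18 h at 37 C, then loaded with calcium dye for 1 h. Compounds were preincubated 5 min at room temperature before DOI (4 nM solution) was added. Kinetic fluorescence was read for 3 min.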

[12] = molecular target: 5-hydroxytryptamine receptor 2A (Homo sapiens) (UniProt P28223); test: 5-hydroxytryptamine receptor 2A (HTR2A) small molecule agonists, cell-based qHTS assay (AID 1963587); further: nearly all actives have a fitted effect of over 30% in size
In short: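 CHO cells stably expressing human HTR2A, plated 18 h, loaded with calcium dye 1 h at 37 C. Agonist mode: compounds added and intracellular calcium fluorescence recorded kinetically for 2 min at 1 sec intervals.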

[13] = molecular target: Muscarinic acetylcholine receptor M1 (Homo sapiens) (UniProt P11229); test: Cholinergic receptor muscarinic 1 (CHRM1) small molecule antagonists, cell-based qHTS assay (AID 1963588); further: nearly all actives have a fitted effect of over 40% in size
Chain of Muscarinic acetylcholine receptor M1 (Homo sapiens) (P11229 whole entry, looked up): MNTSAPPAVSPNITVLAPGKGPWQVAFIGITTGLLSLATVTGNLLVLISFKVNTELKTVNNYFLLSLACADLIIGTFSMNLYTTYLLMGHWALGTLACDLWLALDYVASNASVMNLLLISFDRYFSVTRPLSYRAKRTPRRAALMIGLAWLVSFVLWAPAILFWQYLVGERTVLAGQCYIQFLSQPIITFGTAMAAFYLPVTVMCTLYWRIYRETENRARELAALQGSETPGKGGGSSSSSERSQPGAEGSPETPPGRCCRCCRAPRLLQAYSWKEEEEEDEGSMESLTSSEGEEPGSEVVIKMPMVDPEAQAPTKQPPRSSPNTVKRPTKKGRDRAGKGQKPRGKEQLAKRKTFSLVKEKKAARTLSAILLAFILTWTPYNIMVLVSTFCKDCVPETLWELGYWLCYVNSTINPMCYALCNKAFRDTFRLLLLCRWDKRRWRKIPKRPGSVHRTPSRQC
In short: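 Compounds were tested at 15 concentrations in three independent runs. Dye-loaded CHRM1-CHO cells were exposed 5 min at room temperature before stimulation by acetylcholine added at 50nM. Intracellular calcium was read kinetically on FDSS for 3 min.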

[14] = molecular target: Muscarinic acetylcholine receptor M1 (Homo sapiens) (UniProt P11229); test: Cholinergic receptor muscarinic 1 (CHRM1) small molecule agonists, cell-based qHTS assay (AID 1963589); further: nearly all actives have a fitted effect of over 35% in size
In short: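 Calcium flux read-out: kinetic fluorescence at 1 sec intervals after pin-tool compound addition to dye-loaded CHRM1-CHO cells (human M1). Agonist mode; 15 concentrations tested in triplicate independent runs.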

[15] = cAMP Responsive Elements (CRE) small molecule antagonists, cell-based qHTS assay (AID 1963591; active means well fitted inhibition curve with a large enough effect in the signal ratio in the repeat runs, not every such curve was filed as active; the % refers to the signal ratio)
In short: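 HEK293T CRE-bla; 18 h preincubation; compound pin-transfer; NKH477 0.25 uM final, 3 h, 37 C; LiveBLAzer FRET substrate 2 h RT.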

[16] = molecular target: Beta-2 adrenergic receptor (Homo sapiens) (UniProt P07550); test: Adrenergic beta2 receptor (ADRB2) small molecule antagonists, cell-based qHTS assay (AID 1963592); further: series mostly up to about 92 µM; nearly all actives have a fitted effect of over 50% in size
Chain of Beta-2 adrenergic receptor (Homo sapiens) (P07550 whole entry, looked up): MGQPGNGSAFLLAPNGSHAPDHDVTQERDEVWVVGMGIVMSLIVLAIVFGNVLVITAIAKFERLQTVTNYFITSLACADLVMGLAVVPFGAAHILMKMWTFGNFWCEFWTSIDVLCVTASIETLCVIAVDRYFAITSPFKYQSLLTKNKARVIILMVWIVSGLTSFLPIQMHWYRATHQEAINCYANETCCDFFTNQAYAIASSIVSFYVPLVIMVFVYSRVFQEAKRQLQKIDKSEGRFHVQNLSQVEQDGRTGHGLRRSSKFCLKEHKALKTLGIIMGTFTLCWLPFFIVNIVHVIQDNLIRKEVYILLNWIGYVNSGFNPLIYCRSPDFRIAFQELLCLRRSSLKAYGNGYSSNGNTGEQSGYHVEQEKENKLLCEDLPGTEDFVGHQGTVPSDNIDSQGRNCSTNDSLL
In short: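 Assay format: CHO-ADRB2 cells, 18-20hr seeding at 37C/5% CO2, then compound plus 1nM isoproterenol agonist mix for 0.5hr RT. Homogeneous time-resolved fluorescence cAMP detection after 1hr, expressed as 665/615 nm ratio.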

[17] = molecular target: D(2) dopamine receptor (Homo sapiens) (UniProt P14416); test: Dopamine D2 receptor (DRD2) small molecule agonists, cell-based qHTS assay (AID 1963594); further: nearly all actives have a fitted effect of over 35% in size
Chain of D(2) dopamine receptor (Homo sapiens) (P14416 whole entry, looked up): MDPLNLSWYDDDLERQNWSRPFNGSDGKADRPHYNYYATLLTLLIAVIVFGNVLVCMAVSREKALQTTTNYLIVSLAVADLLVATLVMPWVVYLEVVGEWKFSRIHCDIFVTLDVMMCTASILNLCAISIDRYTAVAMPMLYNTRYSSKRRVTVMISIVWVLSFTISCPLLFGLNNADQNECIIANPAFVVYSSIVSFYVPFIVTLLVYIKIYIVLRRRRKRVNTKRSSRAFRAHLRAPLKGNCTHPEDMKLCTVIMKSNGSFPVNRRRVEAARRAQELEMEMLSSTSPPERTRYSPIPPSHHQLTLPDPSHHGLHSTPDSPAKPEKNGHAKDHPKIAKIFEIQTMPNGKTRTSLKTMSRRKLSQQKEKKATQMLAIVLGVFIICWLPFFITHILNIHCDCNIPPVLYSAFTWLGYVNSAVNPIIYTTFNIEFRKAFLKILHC
In short: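 HEK293 cells stably expressing human DRD2, pre-treated with PDE inhibitor Ro20-1724 (0.1 mM final) and compound 10 min at room temperature, then stimulated with NKH477 (200nM […]) for 30 min. cAMP read by HTRF (665/620 nm).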

[18] = molecular target: D(2) dopamine receptor (Homo sapiens) (UniProt P14416); test: Dopamine D2 receptor (DRD2) small molecule antagonists, cell-based qHTS assay (AID 1963595; active means well fitted inhibition curve with a large enough effect in the signal ratio in the repeat runs, with a control signal flat; the % refers to the signal ratio)
In short: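 Stable D2 receptor HEK293 line, 24 h after seeding. Compound preincubated 10 min, then quinpirole (12 nM) with forskolin analogue NKH477 (200 nM), 30 min, room temperature. Detection by time-resolved FRET of cAMP.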

[19] = cAMP Responsive Elements (CRE) small molecule agonists, cell-based qHTS assay (AID 1963590)
In short: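 Beta-lactamase reporter readout: LiveBLAzer B/G FRET substrate, 2 h at room temperature, added after 3 h compound treatment of CRE-bla HEK 293T cells at 37 C/5% CO2.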
On the % scale 0 is the no-effect control and ±100 the full control effect.

O=C(O)c1ccccc1NCCc1ccccc1
inactive: Potency [1] | Potency [2] | Potency [3] | outcome [4] | outcome [5] | Potency [6] | Potency [7] | Potency [8] | Potency [9] | Potency [10] | Potency [11] | Potency [12] | Potency [13] | Potency [14] | Potency [15] | Potency [16] | Potency [17] | Potency [18]

CCCCCCCCCCCc1ccccc1
inactive: Potency [1] | Potency [2] | Potency [3] | outcome [4] | outcome [5] | Potency [6] | Potency [7] | Potency [8] | Potency [9] | Potency [10] | Potency [12] | Potency [13] | Potency [19] | Potency [15] | Potency [16] | Potency [17] | Potency [18]

CCCCS
inactive: Potency [1] | Potency [2] | Potency [3] | outcome [4] | outcome [5] | Potency [6] | Potency [7] | Potency [8] | Potency [9] | Potency [11] | Potency [12] | Potency [13] | Potency [14] | Potency [19] | Potency [15] | Potency [16] | Potency [17] | Potency [18]

[Cl][Sc]([Cl])[Cl]
inactive: Potency [1] | Potency [2] | Potency [3] | outcome [4] | outcome [5] | Potency [6] | Potency [7] | Potency [8] | Potency [9] | Potency [10] | Potency [11] | Potency [12] | Potency [13] | Potency [14] | Potency [19] | Potency [15] | Potency [16] | Potency [18]

CCOC(=O)Cc1cccc2ccccc12
inactive: Potency [1] | Potency [2] | Potency [3] | outcome [4] | outcome [5] | Potency [6] | Potency [7] | Potency [8] | Potency [9] | Potency [10] | Potency [11] | Potency [12] | Potency [13] | Potency [14] | Potency [19] | Potency [16] | Potency [18]

Cc1ccccc1C#N
inactive: Potency [1] | Potency [2] | Potency [3] | outcome [4] | outcome [5] | Potency [6] | Potency [7] | Potency [8] | Potency [9] | Potency [10] | Potency [11] | Potency [12] | Potency [14] | Potency [19] | Potency [15] | Potency [16] | Potency [17] | Potency [18]

C[N+]1(CC2COC(c3ccccc3)(c3ccccc3)O2)CCCCC1 (centres undefined)
inactive: activity change, negative = cytotoxicity [1] -0.244% [at 19 µM] | activity, positive = activation [2] -7.02% [at 19 µM] | activity change [3] -0.634% [at 11.8 µM, active compounds read high] | activation [4] -1.44% [at 15.8 µM] | activation [5] 0.724% [at 11.8 µM] | activation [6] 0.35% [at 13.5 µM] | activity change, negative = cytotoxicity [7] -12% [at 13.5 µM] | activity change, negative = cytotoxicity [8] 4.65% [at 13.5 µM] | activity change, negative = cytotoxicity [9] -20.9% [at 13.5 µM] | activation [10] 0.97% [at 13.5 µM] | activity, negative = inhibition [11] -7.46% [at 12.7 µM] | activation [12] -9.9% [at 15.9 µM] | activation [14] 10.6% [at 15.8 µM] | activation [19] -0.37% [at 19 µM] | activity change, negative = inhibition [15] 1.85% [at 18.9 µM] | activity change, negative = inhibition [16] -7.43% [at 19 µM] | activation [17] -6.08% [at 19 µM] | activity change, negative = inhibition [18] 7.28% [at 18.9 µM]
